Measurements published in PubChem BioAssay (NCATS).
“And” between values parts separate entries of the source, which are not always exact repeats. Identical values can stand only once. A number with no mark means an inactive call. Records with an inconclusive call do not appear. Where a call stands in place of a potency, no number is given. The source made the active and inactive calls. Unless noted, calls come from the whole dose curve; as a rule, active = well fitted curve in the direction sought with a large enough effect; inconclusive = small, poorly fitted or top-dose-only effect, or another doubt; inactive = no such curve, though single readings can be large; an effect the other way counts as inactive or inconclusive.

Key:
[1] = Cell Viability - HUV-EC-C (AID 542);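 note: cells exposed to compound for 40 hours; nearly all actives have a fitted effect of over 35% in size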
How it was run: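 Luminescent ATP read-out (CellTiter-Glo, 20 min room temperature) after 40 hr compound treatment of HUV-EC-C cells at 37 °C. Concentration-response data fitted with the standard Hill equation to give AC50; tamoxifen and doxorubicin served as positive controls.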

[2] = Cellular Toxicity (caspase-3) H-4-II-E (AID 663); conditions: Potency: caspase-3 activation;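 note: cells exposed to compound for 16 hr before readout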
How it was run: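 H-4-II-E rat hepatoma, 1500 cells/well, 5 hr settle at 37 °C; compound 16 hr, 37 °C, complete medium; Caspase-Glo 3/7, 20 min RT; luminescence. DMSO = 0%, 100 uM tamoxifen = 100%; Hill-equation AC50.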

[3] = Cellular Toxicity (caspase-3) NIH 3T3 (AID 666)
How it was run: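 NIH 3T3, 1000 cells/well, 5 hr settle then 16 hr compound at 37°C; Caspase-Glo 3/7, 20 min RT, luminescence. DMSO = basal, 100 uM tamoxifen = 100%. Hill-equation AC50, qHTS.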

[4] = target: Cytochrome P450 3A4 (Homo sapiens) (UniProt P08684); assay: qHTS Assay for Inhibitors and Substrates of Cytochrome P450 3A4 (AID 884); note: nearly all actives have a fitted effect of over 50% in size; note: potency is the fitted concentration of half-maximal effect
How it was run: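 Luminescent readout of luciferin produced by CYP3A4 (20 nM) dealkylation of Luciferin-PPXE, 25 uM (its KM). NADPH-driven reaction ran 60 min at RT after 10 min compound preincubation; data scaled to 57 uM ketoconazole as 100% inhibition.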

[5] = MultiTox-Fluor Cytotoxicity Assay - LYMP1-003 - Dead Cells (AID 961); note: nearly all actives have a fitted effect of over 70% in size
How it was run: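 Dead-cell protease release, detected as bis-AAF-R110 fluorescence at 485/520 nm, was measured in LYMP1-003 cells after 16 h compound treatment at 37 C. AC50 values came from Hill-modeled qHTS curves normalized to DMSO (0%) and 15 uM tetraoctylammonium bromide (100%).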

[6] = MultiTox-Fluor Cytotoxicity Assay - LYMP1-003 - Live Cells (AID 962);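 note: cells exposed to compound for 16 hours at 37 °C; cytotoxic hits lower the live-cell protease signal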
How it was run: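 Readout: live-cell fluorescence (Ex/Em=405/510) from GF-AFC cleavage after 60 min MultiTox-Fluor reagent at room temperature. Lymphoblastoid LYMP1-003 cells, 16 hr compound treatment, 37 C. Concentration-response fitted to standard Hill equation for AC50.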

[7] = Cell Viability - LYMP2-003 (AID 965);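 note: cells exposed to compounds for 24 h before reading; nearly all actives have a fitted effect of over 50% in size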
How it was run: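 CellTiter-Glo luminescence quantified ATP loss after 24 h compound treatment of LYMP2-003 lymphoblastoid cells at 37 C. Titration series were fitted with the standard Hill equation to give AC50.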

[8] = target: Glucocorticoid receptor (Homo sapiens) (UniProt P04150); assay: qHTS assay for small molecule antagonists of glucocorticoid receptor signaling (AID 588533; active = well fitted inhibition curve with a large enough effect in the signal ratio, with a control signal flat, not every such curve was filed as active; the % refers to the signal ratio)
How it was run: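 Antagonist-mode qHTS: compound titrations added to GRE-bla HeLa cells, then dexamethasone 2 nM final; 18 h, 37 C. CCF4 FRET fluorescence normalized to dexamethasone and DMSO; IC50 from Hill fit.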

[9] = target: Vitamin D3 receptor (Homo sapiens) (UniProt P11473); assay: qHTS assay for small molecule antagonists of vitamin D receptor signaling (AID 588541; calls by dose curve;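 note: receptor activated by calcitriol during compound treatment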)
How it was run: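 VDR-UAS-bla HEK293T cells in 2% charcoal-stripped FBS were stimulated with 1-alpha,25-dihydroxyvitamin D3 (3 nM final) plus compound for 16 h at 37 C. The beta-lactamase CCF4 readout was normalized to 50 nM agonist and DMSO, and Hill fits gave IC50.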

[10] = qHTS assay for small molecule activators of the nuclear factor-kappa B (NF-kB) signaling pathway (AID 651749; active = well fitted activation curve with a large enough effect in the signal ratio; the % refers to the signal ratio); conditions: NF-kB-bla ME-180 cells, beta-lactamase FRET ratio, 16 h; stronger effect = higher value
How it was run: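 NF-kB-bla ME-180 cells, 2,000/well; 23 nL compound or DMSO pinned; 16 hr, 37C/5% CO2; beta-lactamase FRET read-out.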

[11] = target: Nuclear receptor ROR-gamma (Homo sapiens) (UniProt P51449); assay: qHTS assay for small molecule antagonists of the retinoid-related orphan receptor gamma (ROR-gamma) signaling pathway (AID 651802);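 note: CHO cells with doxycycline-induced ROR-gamma expression; luciferase reporter luminescence driven by ROR response element; nearly all actives have a fitted effect of over 60% in size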
How it was run: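 Luciferase read-out: ONE-Glo luminescence after 30 min at room temperature, following 16hr doxycycline induction at 37C, 5% CO2 of CHO cells with TET-inducible ROR and RORE-LUC reporter; decreased luminescence = reduced reporter activity.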

[12] = qHTS assay for cell viability of HEK293 cells (AID 743288); conditions: ATP luminescence (CellTiter-Glo), 18 h; max response: stronger effect = lower value; note: nearly all actives have a fitted effect of over 50% in size
How it was run: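 Readout is luciferase-coupled ATP content (CellTiter-Glo luminescence, 30 min room temperature) as a measure of metabolically competent cells. Parental HEK293 cells were plated 5 h or more before compound addition, then treated 18 h at 37 C.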

[13] = qHTS assay for small molecule activators of the human pregnane X receptor (PXR) signaling pathway (AID 720659; call rule not given here)
[14] = Cell Viability - NIH 3T3 (AID 541); conditions: NIH 3T3 cell viability, qHTS; activity change, negative = cytotoxicity: at 92.2 µM (top of the series);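 note: cells exposed to compound for 40 hours; nearly all actives have a fitted effect of over 25% in size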
How it was run: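 qHTS format; 40 hr compound exposure, 37 °C; CellTiter-Glo luminescence (cellular ATP) read-out after 20 min at RT. Decrease in ATP = cytotoxicity; AC50 from standard Hill fit.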

[15] = Cellular Toxicity (caspase-3) HUV-EC-C (AID 656)
How it was run: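 Luminescent Caspase-Glo 3/7 readout after 16 h, 37 °C compound exposure of HUV-EC-C endothelial cells, 1000 per well, complete medium. AC50 derived by Hill fitting, with DMSO as baseline and 100 uM tamoxifen as full activation.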

[16] = Cellular Toxicity (caspase-3) N2a (AID 665);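 note: compound exposure lasted 16 h at 37 °C before readout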
How it was run: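 Luminescent Caspase-Glo 3/7 readout in N2a mouse neuroblastoma cells after 16 h compound exposure at 37 °C. Signal scaled to DMSO (basal) and 10 uM staurosporine (100%). Concentration-response fitted with Hill equation for AC50.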

[17] = target: Estrogen receptor (Homo sapiens) (UniProt P03372); assay: qHTS assay for small molecule antagonists of estrogen receptor alpha signaling (AID 588513; active = well fitted curve in the direction sought with a large enough effect in the signal ratio, with a control signal flat, not every such curve was filed as active; the % refers to the signal ratio)
How it was run: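 Antagonist mode: inhibition of 0.5 nM 17-beta-estradiol-driven beta-lactamase reporter in HEK 293 ER-alpha-UAS-bla cells, 18 h at 37C, CCF4 readout after 2 h at RT. Normalised to estradiol and DMSO; titration fitted to Hill.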

[18] = target: Estrogen receptor (Homo sapiens) (UniProt P03372); assay: qHTS assay for small molecule agonists of estrogen receptor alpha signaling (AID 588514; calls by dose curve; note: nearly all actives have a fitted effect of over 70% in size)
How it was run: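 Read-out: CCF4 fluorescence from a beta-lactamase reporter in ER-alpha-UAS-bla HEK 293 cells after 18 hrs of compound exposure at 37 C. Normalized to 20 nM 17-beta-estradiol (100%) and DMSO (0%).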

[19] = qHTS assay for small molecule agonists of the antioxidant response element (ARE) signaling pathway measured by Nrf2-dependant transcriptional activity - cell viability counter screen (AID 720653; active = well fitted curve in the direction sought with a large enough effect in the repeat runs; an effect the other way counts as inactive or inconclusive); conditions: ARE-bla HepG2 viability, CellTiter-Glo ATP luminescence, 16 h; max response: stronger effect = lower value
How it was run: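 ARE-bla HepG2 cells treated with compounds for 16 h at 37C; this counter screen measures viability as intracellular ATP by CellTiter-Glo luminescence after 30 min at room temperature.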

[20] = qHTS assay for small molecule agonists of the antioxidant response element (ARE) signaling pathway (AID 651741; active = well fitted activation curve with a large enough effect in the signal ratio; the % refers to the signal ratio; note: potency is the fitted concentration of half-maximal effect)
How it was run: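 HepG2 ARE-bla reporter cells, 2,000/well; 5 h settle at 37 C/5% CO2; compound pin transfer (23 nL, DMSO); 16 h at 37 C; LiveBLAzer B/G FRET substrate, 2 h RT; fluorescence intensity read.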

Estrogen receptor (Homo sapiens), sequence (P03372 whole entry, looked up): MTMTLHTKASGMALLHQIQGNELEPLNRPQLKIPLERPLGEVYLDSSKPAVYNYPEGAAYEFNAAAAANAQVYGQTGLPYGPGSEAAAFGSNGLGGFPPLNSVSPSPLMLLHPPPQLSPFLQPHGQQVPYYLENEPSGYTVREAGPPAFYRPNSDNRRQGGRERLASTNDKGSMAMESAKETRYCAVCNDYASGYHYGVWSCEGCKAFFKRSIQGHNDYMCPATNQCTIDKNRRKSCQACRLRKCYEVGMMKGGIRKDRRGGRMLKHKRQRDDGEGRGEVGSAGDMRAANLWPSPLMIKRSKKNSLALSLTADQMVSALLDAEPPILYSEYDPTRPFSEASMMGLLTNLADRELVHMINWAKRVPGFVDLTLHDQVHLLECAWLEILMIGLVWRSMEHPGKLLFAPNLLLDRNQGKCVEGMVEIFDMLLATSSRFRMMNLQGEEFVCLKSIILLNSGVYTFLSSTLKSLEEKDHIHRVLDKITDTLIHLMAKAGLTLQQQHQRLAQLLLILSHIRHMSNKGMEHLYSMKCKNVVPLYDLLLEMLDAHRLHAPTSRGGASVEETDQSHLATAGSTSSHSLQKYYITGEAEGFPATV
Cytochrome P450 3A4 (Homo sapiens), sequence (P08684 whole entry, looked up): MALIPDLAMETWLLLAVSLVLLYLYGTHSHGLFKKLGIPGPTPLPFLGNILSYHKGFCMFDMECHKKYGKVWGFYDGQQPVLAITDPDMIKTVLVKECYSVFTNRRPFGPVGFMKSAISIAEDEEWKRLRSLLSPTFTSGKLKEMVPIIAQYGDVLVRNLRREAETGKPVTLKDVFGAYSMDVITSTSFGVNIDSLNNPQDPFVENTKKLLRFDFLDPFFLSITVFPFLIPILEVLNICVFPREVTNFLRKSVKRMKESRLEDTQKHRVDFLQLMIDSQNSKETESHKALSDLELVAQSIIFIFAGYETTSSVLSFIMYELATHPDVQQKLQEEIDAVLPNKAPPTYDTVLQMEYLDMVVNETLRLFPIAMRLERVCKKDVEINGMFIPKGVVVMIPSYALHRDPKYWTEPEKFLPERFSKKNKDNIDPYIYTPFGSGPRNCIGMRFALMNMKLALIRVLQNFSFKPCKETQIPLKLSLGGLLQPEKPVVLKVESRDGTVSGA
Nuclear receptor ROR-gamma (Homo sapiens), sequence (P51449 whole entry, looked up): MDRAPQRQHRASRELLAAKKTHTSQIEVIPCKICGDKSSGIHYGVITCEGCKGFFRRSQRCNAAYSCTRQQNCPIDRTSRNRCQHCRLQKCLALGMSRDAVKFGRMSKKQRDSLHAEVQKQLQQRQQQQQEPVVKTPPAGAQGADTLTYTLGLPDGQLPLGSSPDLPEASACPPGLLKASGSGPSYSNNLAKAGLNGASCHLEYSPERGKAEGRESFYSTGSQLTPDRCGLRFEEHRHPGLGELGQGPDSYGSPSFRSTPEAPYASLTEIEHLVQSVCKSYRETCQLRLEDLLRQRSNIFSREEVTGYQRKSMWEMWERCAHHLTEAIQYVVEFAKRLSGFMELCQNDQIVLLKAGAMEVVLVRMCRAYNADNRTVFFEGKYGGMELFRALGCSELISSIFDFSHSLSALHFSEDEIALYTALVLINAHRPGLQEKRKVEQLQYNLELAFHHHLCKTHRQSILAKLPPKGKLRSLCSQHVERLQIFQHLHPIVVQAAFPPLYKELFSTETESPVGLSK
Vitamin D3 receptor (Homo sapiens), sequence (P11473 whole entry, looked up): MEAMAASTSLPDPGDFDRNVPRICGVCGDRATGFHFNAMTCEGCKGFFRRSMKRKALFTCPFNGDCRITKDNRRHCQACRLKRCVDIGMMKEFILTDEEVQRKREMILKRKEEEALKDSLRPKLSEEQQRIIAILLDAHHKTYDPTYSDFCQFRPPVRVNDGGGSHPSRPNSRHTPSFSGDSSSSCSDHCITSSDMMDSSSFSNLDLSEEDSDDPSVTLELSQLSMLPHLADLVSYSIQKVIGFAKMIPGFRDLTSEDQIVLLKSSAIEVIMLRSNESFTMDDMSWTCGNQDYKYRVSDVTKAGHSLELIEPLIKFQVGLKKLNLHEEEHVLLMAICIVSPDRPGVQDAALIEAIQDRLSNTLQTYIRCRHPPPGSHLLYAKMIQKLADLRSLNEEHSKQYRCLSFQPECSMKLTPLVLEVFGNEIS
Glucocorticoid receptor (Homo sapiens), sequence (P04150 whole entry, looked up): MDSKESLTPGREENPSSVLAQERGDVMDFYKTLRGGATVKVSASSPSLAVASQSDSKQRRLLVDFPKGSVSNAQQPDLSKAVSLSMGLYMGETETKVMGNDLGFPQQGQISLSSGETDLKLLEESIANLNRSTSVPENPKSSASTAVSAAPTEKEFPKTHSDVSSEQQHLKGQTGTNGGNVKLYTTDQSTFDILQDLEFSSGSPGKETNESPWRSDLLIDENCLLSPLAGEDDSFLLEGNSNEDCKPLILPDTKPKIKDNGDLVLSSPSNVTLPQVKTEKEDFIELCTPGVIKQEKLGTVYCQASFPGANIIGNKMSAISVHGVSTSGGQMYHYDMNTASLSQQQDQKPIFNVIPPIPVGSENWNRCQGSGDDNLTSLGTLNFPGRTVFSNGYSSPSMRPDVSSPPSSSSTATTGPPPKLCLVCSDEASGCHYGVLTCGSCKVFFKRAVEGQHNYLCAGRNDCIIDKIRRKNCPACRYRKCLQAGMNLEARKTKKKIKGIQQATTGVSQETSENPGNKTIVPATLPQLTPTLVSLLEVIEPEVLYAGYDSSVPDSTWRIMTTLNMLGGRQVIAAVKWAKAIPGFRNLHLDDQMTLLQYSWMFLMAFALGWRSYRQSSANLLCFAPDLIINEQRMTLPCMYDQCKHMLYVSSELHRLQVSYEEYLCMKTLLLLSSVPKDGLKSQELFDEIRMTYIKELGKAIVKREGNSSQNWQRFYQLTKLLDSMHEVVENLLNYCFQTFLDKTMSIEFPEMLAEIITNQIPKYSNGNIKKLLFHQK

| SMILES | Potency [1] | Potency [2] | outcome [3] | Potency [4] | Potency [5] | Potency [6] | Potency [7] | Potency [8] | Potency [9] | activation [10] | Potency [11] | max response [12] | outcome [13] | activity change, negative = cytotoxicity [14] | Potency [15] | outcome [16] | outcome [17] | Potency [18] | max response [19] | Potency [20] |
| --- | --- | --- | --- | --- | --- | --- | --- | --- | --- | --- | --- | --- | --- | --- | --- | --- | --- | --- | --- | --- |
| CCOC(=O)C1OC1c1ccccc1 (configuration not stated) | inactive | inactive | inactive | inactive | inactive | inactive | inactive | inactive | inactive | 0.437% | inactive | -1.14% | inactive | – | – | – | – | – | – | – |
| C/C(Cl)=C/CCl | inactive | inactive | inactive | inactive | – | – | inactive | – | – | – | inactive | -11.4% | inactive | -23.5% | inactive | inactive | inactive | inactive | 5.48% | – |
| OCC(CBr)(CBr)CBr | – | inactive | inactive | inactive | inactive | – | inactive | – | inactive | 0.264% | – | -19.9% | – | – | inactive | inactive | inactive | inactive | -12.4% | inactive |
| CCCCCCCCOc1ccc(C(=O)O)cc1 | – | inactive | inactive | inactive | – | inactive | – | inactive | inactive | -0.0346% | inactive | 8.21% | inactive | -11.5% | inactive | inactive | – | – | -6.08% | – |
| CC(=O)OCc1ccc2c(c1)OCO2 | inactive | – | inactive | – | inactive | inactive | inactive | inactive | inactive | – | inactive | -6.03% | inactive | – | – | inactive | – | – | – | inactive |
| C=Cc1cccc(C)c1 | – | inactive | inactive | inactive | – | inactive | – | inactive | inactive | – | inactive | – | inactive | 4.07% | – | – | inactive | inactive | 10.9% | inactive |
| C=CC1CO1 (configuration not stated) | – | inactive | inactive | inactive | – | inactive | – | inactive | inactive | 0.488% | inactive | -1.41% | inactive | -8.56% | – | inactive | – | – | – | inactive |
| Cc1ccc(C(=O)O)cc1[N+](=O)[O-] | inactive | inactive | – | inactive | inactive | inactive | – | – | inactive | -1.02% | – | 1.99% | inactive | -13.4% | – | inactive | inactive | inactive | – | – |
| c1ccc2c(c1)ccc1ccccc12 | – | – | – | inactive | – | inactive | – | inactive | inactive | -1.69% and -0.971% | inactive | – | inactive | -132% (active) | – | inactive | inactive | inactive | -0.337% and -2.44% | inactive |
| c1ccc(CSCc2ccccc2)cc1 | – | – | inactive | inactive | inactive | inactive | inactive | inactive | inactive | -0.1% | inactive | 1.27% | inactive | -18.8% | inactive | inactive | – | – | -4.18% | inactive |
| CC(=O)OC(C(=O)c1ccccc1)c1ccccc1 (configuration not stated) | inactive | inactive | – | inactive | inactive | – | – | inactive | – | 0.305% | – | – | inactive | – | – | inactive | inactive | inactive | – | – |
| CCCCCCCCC1CO1 (configuration not stated) | – | – | inactive | inactive | – | – | inactive | inactive | inactive | – | inactive | – | inactive | -9.26% | inactive | inactive | – | – | – | – |
| CCCCC(CC)COCCCN (configuration not stated) | inactive | inactive | – | – | inactive | – | inactive | – | – | – | – | – | inactive | -23.1% | inactive | – | inactive | inactive | -14.9% | inactive |
| CN(C)c1ccc(Cc2ccc(N(C)C)cc2)cc1 | – | – | – | – | inactive | inactive | inactive | inactive | inactive | -0.0867% and 0.169% | – | – | – | -18.8% | inactive | inactive | – | – | – | – |
| Oc1ccc2c(c1)OCO2 | inactive | inactive | – | – | – | – | inactive | inactive | inactive | – | inactive | 7.08% | inactive | – | inactive | inactive | inactive | inactive | 5% | inactive |
| NC(=O)c1ccc([N+](=O)[O-])cc1 | inactive | – | inactive | inactive | inactive | inactive | – | inactive | inactive | -0.545% | inactive | 4.95% | inactive | -5.57% | inactive | – | – | – | 5.8% | inactive |
| Nc1ccc(N=Nc2ccccc2)c(N)c1 | – | inactive | – | 12.6 µM (active) | – | inactive | inactive | inactive | – | -1.7% | inactive | -22.9% | – | – | inactive | – | inactive | inactive | -16.9% | 42.2 µM (active) |
